Algae TAG accum – inducers of triacylglycerol accumulation in Chlamydomonas reinhardtii algae. calls only at 10 µM (by protocol). Chlamydomonas reinhardtii TAG, Nile Red fluorescence, 72 h. AID 1159537. hit rate 0.84% among 44,000; call rule not given here;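 note: hits raise Nile Red signal meaning more stored TAG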
Each line names hits and unclear results; the compound was inactive in the other large screens. The full list was thinned out, with hits kept by preference.

CCSc1nc2ccccc2c(=O)n1-c1ccccc1	none
O=c1cccc2n1C[C@H]1C[C@H]2CN(Cc2cccc(F)c2)C1	none
COCCCNC1CCC(C)C1 (centres undefined)	none
CC(C)c1ccc(CN2CCN(c3ccccc3)CC2)cc1	none
O=[N+]([O-])c1ccc(CN2CCN(Cc3ccccc3F)CC2)cc1	Algae TAG accum active
COc1cccc(CN2CCN(CCO)CC2)c1OC	none
Cc1cccc(N2CCN(Cc3ccc(F)cc3)CC2)c1C	none
COc1ccc(/C=C/c2nc3ccccc3c(=O)n2-c2ccccc2[N+](=O)[O-])cc1	none
CCc1ccc(CN2CCN(c3ccccc3C)CC2)cc1	Algae TAG accum active
CN1CCN(Cc2ccco2)CC1	none
CSc1ccc(CN2CCN(c3ccccc3C)CC2)cc1	none
COc1cc(C)c(/C=C/[N+](=O)[O-])cc1C(C)C	none
COc1ccc(CCN(C)Cc2ccc([N+](=O)[O-])cc2)cc1OC	Algae TAG accum active
COc1ccc(CCN(C)Cc2ccc([N+](=O)[O-])o2)cc1OC	none
CN1CCN(c2ccc(Cl)cc2[N+](=O)[O-])CC1	none
Oc1cccc(CN2CCN(c3ccc(F)cc3)CC2)c1	none
COc1ccccc1/C=C/CN1C[C@@H]2C[C@@H](C1)c1cccc(=O)n1C2	none
Cc1ccc(C(=O)N2CCN(/C(N)=N\[N+](=O)[O-])CC2)cc1[N+](=O)[O-]	none
CC(=O)c1ccc(N2CCN(Cc3ccc(Br)cc3)CC2)cc1	none
COc1ccccc1N1CCN(Cc2ccc(O)cc2)CC1	Algae TAG accum active
COc1ccccc1N1CCN(Cc2ccc(Cl)c(Cl)c2)CC1	none
O=[N+]([O-])c1ccc(N2CCN(Cc3cccc(Cl)c3)CC2)cc1	none
CN1CCN(Cc2ccc([N+](=O)[O-])cc2)CC1	none
O=c1c2ccccc2nc(/C=C/c2ccccc2)n1-c1cccc([N+](=O)[O-])c1	none
O=C(COc1ccccc1)N1CCN(Cc2ccc([N+](=O)[O-])cc2)CC1	none
CSc1ccc(CN2CCN(c3cccc(C)c3C)CC2)cc1	none
CCN1CCN(Cc2ccc([N+](=O)[O-])cc2)CC1	none
c1ccc(CCN2CCOCC2)cc1	none
CCN(CC)C(=O)c1ccc2c(c1)C1C=CCC1C(c1ccc([N+](=O)[O-])cc1)N2 (centres undefined)	none
O=c1c2ccccc2nc(/C=C/c2ccc(O)cc2)n1-c1cccc([N+](=O)[O-])c1	none
Brc1ccc(CN2CCN(c3ccccc3)CC2)cc1	Algae TAG accum active
O=[N+]([O-])c1ccc(CN2CCN(c3ccc(F)cc3)CC2)cc1	Algae TAG accum active
Cc1nc2ccccc2c(=O)n1-c1ccc([N+](=O)[O-])cc1Br	none
CC(C)c1ccc(CN2CCN(CCO)CC2)cc1	Algae TAG accum active
O=[N+]([O-])c1ccc(O)c(CN2CCN(Cc3ccccc3)CC2)c1	none
O=C(Cc1ccccc1)N1CCN(Cc2ccc([N+](=O)[O-])cc2)CC1	none
CCOc1ccccc1N1CCN(Cc2ccc(C)cc2C)CC1	none
CCOc1ccccc1N1CCN(Cc2ccc(OC)cc2)CC1	none
Cc1cccc(N2CCN(Cc3ccccc3)CC2)c1C	none
COc1cc(/C=C/[N+](=O)[O-])cc(Cl)c1OCc1ccccc1	none
CN1CCN(Cc2cccc([N+](=O)[O-])c2)CC1	none
OC(c1ccccc1)(c1ccccc1)c1cnc[nH]1	none
Cc1ccccc1N1CCN(Cc2ccc(F)cc2)CC1	Algae TAG accum active
COc1ccc(CN2CCN(c3ccccc3OC)CC2)cc1O	none
O=[N+]([O-])c1ccc(N2CCN(Cc3cccc(F)c3)CC2)cc1	none
Cc1cccc(N2CCN(Cc3ccc([N+](=O)[O-])cc3)CC2)c1C	Algae TAG accum active
COc1ccc(CN2CCN(c3ccccc3F)CC2)c(C)c1C	none
CCOc1ccccc1N1CCN(Cc2cc(F)ccc2F)CC1	none
COc1ccc(O)c(CN2CCN(c3cc(C)ccc3C)CC2)c1	none
COc1ccccc1N1CCN(Cc2ccc(F)c(Br)c2)CC1	none
CCC(C)N1CCN(Cc2ccc([N+](=O)[O-])cc2)CC1 (centres undefined)	Algae TAG accum active
O=[N+]([O-])c1ccccc1CN1CCN(Cc2ccccc2)CC1	none
N/C(=N/[N+](=O)[O-])N1CCN(C(=O)c2ccco2)CC1	none
COc1ccccc1N1CCN(Cc2ccc(F)cc2)CC1	Algae TAG accum active
O=[N+]([O-])c1ccc(CN2CCCCC2c2cccnc2)cc1 (centres undefined)	none

Screening data as filed in PubChem.
